PubChem BioAssay (Tox21)
Results filed as inconclusive are left out. A call without a number means that no potency is given here. Calls of active or inactive are those of the source. Calls come from the whole dose curve; as a rule, active = well fitted inhibition curve with a large enough effect in the repeat runs; inconclusive = weak or mixed curves; inactive = no such curve, though single readings can be large or run the other way.

Assay: qHTS assay to identify small molecule antagonists of the thyroid receptor (TR) signaling pathway (AID 743065); note: nearly all actives have a fitted effect of over 55% in size
Conditions: GH3.TRE-Luc, T3-stimulated luciferase inhibition, 23.5 h; series mostly up to 70.3 µM
From the text: U.S. Tox21 Program National Center for Advancing Translational Sciences [NCATS] NIH Chemical Genomics Center [NCGC] U.S. Environmental Protection Agency [EPA] National Institutes of Environmental Health Sciences [NIEHS] National Toxicology Program [NTP] U.S. Food and Drug Administration [FDA] Tox21 Assay Overview: Thyroid receptor (TR), a nuclear hormone receptor, plays an important role in development, proliferation, differentiation, metabolism, brain function, and cardiovascular system. […] To profile the Tox21 10K compound library in TR signaling, a cell-based GH3-TRE-Luc assay (GH3.TRE-Luc cell line, developed by the laboratory of Dr. Albertinka J. Murk, Wageningen University) was used to measure the inhibition of TR. GH3 (rat pituitary tumor) cells stably expressing a TR activity sensor consisting of two TR response elements and a luciferase reporter gene.
Tox21 Assay Protocol Summary: GH3.TRE-Luc cells were dispensed at 1500 cells/4 uL/well into 1536-well white solid bottom plates using a Multidrop Combi dispenser (Thermo Fisher Scientific Inc., Waltham, MA). After the assay plates were incubated at 37 C for 4 hours, 23 nL of library compound or DMSO controls was transferred to the assay plates by a pintool station (Kalypsys, San Diego, CA), followed by addition of 1 ul of T3 (1 nM, final concentration in the wells) to stimulate TR transactivation. The assay plates were incubated at 37 C for 23.5 h, and then 1 uL of CellTiter-Fluor reagent (Promega, Madision, WI) of measuring cytotoxicity was added to each well using a Bioraptr Flying Reagent Dispenser (FRD) workstation (Beckman Coulter, Indianapolis, IN, USA). The plates were incubated at 37 C and 5% CO2 for additional 30 min, and fluorescence intensity was measured by a ViewLux plate reader (PerkinElmer, Shelton, CT). For measuring luciferase reporter gene activity, 4 uL of ONE-Glo Luciferase Assay reagent (Promega) was added to each well using a Bioraptr FRD (Beckman Coulter), followed by 30 min incubation at room temperature. The luminescence intensity of plates was recorded by a ViewLux plate reader (PerkinElmer, Shelton, CT).

| SMILES | Potency |
| --- | --- |
| Cc1ccccc1N | inactive |
| CNC(=O)O/N=C/C(C)(C)S(C)=O (stereo not given) | inactive |
| O=C/C=C/c1ccccc1 | inactive |
| c1ccc2c(c1)CCCC2 | inactive |
| Nc1ccc(N)cc1 | inactive |
| CNc1cnn(-c2cccc(C(F)(F)F)c2)c(=O)c1Cl | inactive |
| CNC(=O)Oc1cccc2ccccc12 | inactive |
| CCOC(=O)CC(SP(=O)(OC)OC)C(=O)OCC (stereo not given) | inactive |
| N#Cc1ccccn1 | inactive |
| O=S(=O)(O)OOS(=O)(=O)O | inactive |
| O=P1(NCCCl)OCCCN1CCCl (stereo not given) | inactive |
| C=C(C)C(=O)OCC(CC)CCCC (stereo not given) | inactive |
| CN(C)C(=O)C(c1ccccc1)c1ccccc1 | inactive |
| Cl[C@H]1OCCO[C@@H]1Cl | inactive |
| CC[N+](=O)[O-] | inactive |
| CNC(=O)O/N=C(\SC)C(=O)N(C)C | inactive |
| CCCOC(=O)c1ccccc1C(=O)OCCC | inactive |
| COP(=S)(OC)SCN1C(=O)c2ccccc2C1=O | inactive |
| Cc1cccc(C)c1N | inactive |
| Oc1ccc(Cl)cc1 | inactive |

| SMILES | Potency |
| --- | --- |
| Cc1cccc(N)c1 | inactive |
| ClCCOCCCl | inactive |
| CCNc1nc(Cl)nc(NC(C)C)n1 | inactive |
| ClC(Cl)c1ccccc1 | inactive |
| CC12CC1(C)C(=O)N(c1cc(Cl)cc(Cl)c1)C2=O (stereo not given) | inactive |
| COc1nc(NC(C)C)nc(NC(C)C)n1 | inactive |
| O=C(O)c1cc(Oc2ccc(C(F)(F)F)cc2Cl)ccc1[N+](=O)[O-] | inactive |
| O=[N+]([O-])c1cc([As](=O)(O)O)ccc1O | inactive |
| Cl/C=C/Cl | inactive |
| CNCC(O)c1ccc(O)cc1 (stereo not given) | inactive |
| C=CC#N | inactive |
| Oc1c(Br)cc(Br)cc1Br | inactive |
| Sc1ccccc1 | inactive |
| OCC(O)CCl (stereo not given) | inactive |
| O=C(O)COc1ccccc1 | inactive |
| Nc1ncc([N+](=O)[O-])s1 | inactive |
| Nc1cc(Cl)cc(Cl)c1 | inactive |
| Cc1cc(Cl)ccc1OC(C)C(=O)O (stereo not given) | inactive |
| C=CCN=C=S | inactive |
| COC(=O)Nc1cccc(OC(=O)Nc2cccc(C)c2)c1 | inactive |
